Screen size: about 53,000 sequences; about 3,700 (7%) were called active. The full list was thinned out, with actives kept by preference. A number with no mark means an inactive call.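 Rule for the calls: active = gene knockdowns whose robust z-score for IL-1 alpha signal is at least 2 or at most -2, so actives lie on both sides; inactive = the rest.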
Assay: Components of the Cytosolic LPS Sensing Pathway: Gene Identification via Genome-wide siRNA Screen;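 note: robust z of the log signal after scaling to non-targeting control siRNA wells of the plate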
Settings: RAW264.7 macrophages, IL-1a HTRF, actives lie on both sides, screened at 100 nM (by protocol), cells primed 5 h with Pam3CSK4 first
Summary of the method: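 RAW264.7; siRNA 100 nM final, RNAiMAX, 48h 37 degrees C; Pam3CSK4 5 h; LipidA + TransIT-TKO 24 h; IL-1a HTRF; CellTiter-Glo viability; robust z vs negative-control median.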

| Sequence | z-score |
| --- | --- |
| GCUUGUGCCGGAUAAAGGUTT against Gng3 | -0.748 |
| GGACUACCAUCGACCUUCATT against Nek2 | 1.15 |
| GGAGCCCUGUGUCUUGAGUTT against Ccl19 | -0.39 |
| GCGAGAUGGAAGGAUCUUGTT against Anapc13 | 5.28 (active) |
| GGGCAUUAAGACAAAGAGUTT against Fam3c | 0.769 |
| GCAUGCUUAAGCCUAUAAATT against Ncstn | -1.88 |
| GGAUGAAGAUGGAGAUCUUTT against Tfg | 2.14 (active) |
| GGAUCUUUCUUUUCUCUCUTT against Rab6b | 0.32 |
| GGAUCUUCAAUUCGUUGGUTT against Cachd1 | 2.75 (active) |
| GGAUGGACCAUCAGCUUCATT against Olfr1152 | -2.25 (active) |
| GGUUCUAAUUAGAGAAACATT against Tcte1 | 0.461 |
| GCCCACGAGCCUCAUGGACTT against Sts | -0.805 |
| GGUAAUCAGUAGUGACUUATT against Mkln1 | 0.229 |
| GGGAAGUGGAAACAGUUCUTT against Icam2 | 0.461 |
| GGCCUUUUCUUCUUUUUGUTT against Mill1 | 0.653 |
| GGACAAGGCAACACAUACCTT against Csnk1a1 | 2.58 (active) |
| CCGUAAGUCUCGGAUCUCCTT against Plcxd1 | 0.373 |
| GGUGACAAUAAAUUUGGAUTT against Tmem143 | 1.09 |
| GGUCAGUGGAGCUCUCUAUTT against Fam234a | 1.43 |
| AGACUGGGUUGUGAAGAUATT against 4930563M21Rik | -1.68 |
| GGUAAAAAGGGUGUGUACUTT against Pdzk1 | 0.00178 |
| CCCUUCUCUGAGACAACACTT against Tcirg1 | 1.42 |
| GGGAGGUGUCUUUACGUCUTT against Neto1 | -0.773 |

| Sequence | z-score |
| --- | --- |
| GGUUCAAAAGUCGAGCGAATT against Nudt9 | -0.137 |
| GGAGCCCUUGCUCUUUAACTT against Izumo1r | -2.23 (active) |
| GGAGUAGCAGAGCUUCUGGTT against S100a8 | 0.642 |
| GGGAAUCUGAUGAAGAUGGTT against Grin3b | -1.56 |
| GCCGAGGCUGUUGUGUUGATT against Gpaa1 | -1.04 |
| GGUACAAUACAUUCAAACATT against Serpinb6c | -0.82 |
| GCUUCCUAACCAGGUUUGATT against 4430402I18Rik | 2.1 (active) |
| GUGGAUUAGGGAAUUUCAUTT against Mrgprb1 | 1.84 |
| GGCUGAAGAUCACCAAGAATT against Neurl1a | -0.869 |
| CCUGAAGAGGAUGAUAUGGTT against Fam221a | 0.144 |
| CCUGAAAGUCGUUUAUCGCTT against Il7r | 2.74 (active) |
| GCACUGGAAAAUUUCUAAUTT against Vmn2r7 | -0.0531 |
| GGAAUCAGAUACAAAGGAGTT against Sil1 | 0.265 |
| GGGACCCUACAAAAUCAUUTT against Ganab | 0.467 |
| GGAGAAGAAAACAUCAAGUTT against Hrh3 | 2.52 (active) |
| GAACACAAAUCUAGUAGACTT against Olfr1109 | 0.278 |
| CCACGAUAGCACCUAUUUUTT against Gucy2c | -0.405 |
| GCUGGUCUAUGUGGAAAGGTT against Brap | 2.32 (active) |
| GCAAGGACUCUCAUGGUUGTT against Zfand1 | -0.0357 |
| GGACUCUGAUCUCUAUCAGTT against Tac2 | -0.357 |
| GGCUCUGUAUCGGAAGGCUTT against Zc3h7a | 0.817 |
| CCAAGAUUCUCCUGAAUUATT against Plod2 | -0.183 |
| GGAAGGAAACUACGAAGGUTT against Edn1 | -0.534 |

| Sequence | z-score |
| --- | --- |
| GCAAAUAGGGAGGUUCCUGTT against Ypel1 | 1.47 |
| GGAAGAGGUUCAGAACAGATT against Spaca1 | 1.19 |
| GGUGAUUUAGUUGUGUAAATT against Calcr | 0.294 |
| GCAGUUAUAUGCUCAAGAUTT against Pik3r3 | 0.0211 |
| GCAAUCUGUUUAGAGAGAGTT against Slc10a5 | -1.16 |
| CGGCGAUGGAAAAAAAUUUTT against Tmem178 | 1.04 |
| GGUUGGAGAUCUCAUCUAUTT against Exosc3 | 0.699 |
| GCCGUACGAAAAAUAAGCATT against Rps7 | -0.402 |
| CCUUGACCCAGAUUGAGAATT against Xkr6 | 0.363 |
| GGCAGCCAAGAGAUUGAAUTT against Suclg2 | 1.09 |
| GGAUAUUCAGCACUGGGAATT against Rrm2 | -0.525 |
| GGCUUAUCAUAUGAAGACATT against Aplp2 | 2.33 (active) |
| GGCCUAUUUUUUCAUAGUUTT against Ptprs | 0.0729 |
| GGCGAGUUUAUAGAAGAAATT against Phf19 | 1.35 |
| CCUGAUGCAACACAGGUCCTT against Zbtb26 | 0.352 |
| GGUCUGUGGACUGAACUUATT against Bcl2l11 | -2.6 (active) |
| GGCGAACAGAGAGAGUUAGTT against 4921524J17Rik | 0.677 |
| GCUGACCGGCAUUUACCAUTT against Mcm2 | 2.78 (active) |
| GGGUUAGAGUAAGGUAUUATT against Tsn | -0.879 |
| GGCUCAGUAAGGACUCUGATT against Tac2 | 1.24 |
| GGAAGCUUUGGGAAACAGUTT against Bmp2 | -0.226 |
| GGAUUGACAGUGGUCUAUATT against Copz1 | -0.294 |

Reference: PubChem BioAssay AID1508600 (Functional Genomics Laboratory (NCATS/FGL), 2020)
